Results: the supplement of paper PMC10849652
The full data set covers some 8,800 targets. This sample favours those with a hit. About 0.5% of all pairs of compound and target were hits. A number with no mark means an inactive call.

Tests used:
Assay in all cases: log2 fold change, soluble protein after heating vs DMSO (PISA); higher = thermal stabilisation; K562 lysate, 10 uM; active = over 0.2 and 3.5 SD of the protein, either way, in both replicates (recomputed)
[1] = compound: CN1CC[C@H](c2c(O)cc(O)c3c(=O)cc(-c4ccccc4Cl)oc23)[C@H](O)C1 [alvocidib]
Method in brief: (§1)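 K562 pellets were dounce-homogenised in PBS pH 7.4 containing 1 mM MgCl2, and the crude extract, at 1 mg/mL protein, was exposed to 10 μM compound for 30 min. Aliquots were heated for 3 min across 48°C-58°C, pooled, brought to 0.5% NP-40 at 4°C and spun at 21,000xg for 90 min, with the supernatant taken as soluble protein. TMTpro 16plex LC-MS/MS with equalised channel sums quantified that protein. Values are log-two fold changes in thermal stability relative to solvent controls, taken from duplicates.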

[2] = compound: CN1CCc2c(c3ccccc3n2Cc2ccc(C(=O)NO)cc2)C1 [Tubastatin A]
Method in brief: as §1

[3] = compound: CNC(=O)C1=CC=CC=C1NC2=NC(=NC=C2Cl)NC3=C(C=C(C=C3)N4CCOCC4)OC
Method in brief: as §1

[4] = compound: CNC(=O)c1ccc(Nc2ncc(C(F)(F)F)c(NCc3nccnc3N(C)S(C)(=O)=O)n2)cc1 [defactinib]
Method in brief: as §1

[5] = compound: CNc1nc(-c2ccc3c(N)n[nH]c3c2)cc(N2C[C@@H](C(=O)NC3CCCCC3)CC[C@H]2C)n1
Method in brief: as §1

[6] = compound: COC(=O)N[C@@H](C)CNc1nccc(-c2cn(C(C)C)nc2-c2cc(Cl)cc(NS(C)(=O)=O)c2F)n1 [encorafenib]
Method in brief: as §1

[7] = compound: COC(=O)[C@H](CCSC)NC(=O)C1=C(C=C(C=C1)NC[C@H](CS)N)C2=CC=CC=C2
Method in brief: as §1

[8] = compound: COc1cc(Nc2ncc3c(n2)-c2ccc(Cl)cc2C(c2c(F)cccc2OC)=NC3)ccc1C(=O)O [alisertib]
Method in brief: as §1

[9] = compound: COc1cc2nc(-c3cc(F)ccc3O)nc(N[C@@H]3CNC[C@H]3C(C)(C)O)c2cc1OC
Method in brief: as §1

[10] = compound: COc1cc2ncnc(Nc3ccc(F)c(Cl)c3)c2cc1OCCCN1CCOCC1 [gefitinib]
Method in brief: as §1

[11] = compound: CS(=O)(=O)CCNCc1ccc(-c2ccc3ncnc(Nc4ccc(OCc5cccc(F)c5)c(Cl)c4)c3c2)o1 [lapatinib]
Method in brief: as §1

[12] = compound: CS(=O)(=O)N1CCN(Cc2cc3nc(-c4cccc5[nH]ncc45)nc(N4CCOCC4)c3s2)CC1 [pictilisib]
Method in brief: as §1

[13] = compound: C[C@@H](Oc1cc(-c2cnn(C3CCNCC3)c2)cnc1N)c1c(Cl)ccc(F)c1Cl [crizotinib]
Method in brief: as §1

[14] = compound: C[C@H](C1=CC=C(C=C1)C(=O)NC2=C3C=CNC3=NC=C2)N
Method in brief: as §1

[15] = compound: C[C@H](Nc1ncnc2nc[nH]c12)c1cc2cccc(Cl)c2c(=O)n1-c1ccccc1 [duvelisib]
Method in brief: as §1

[16] = compound: Cc1cc(Nc2cc(CN3CCOCC3)c3nc(C)c(Cc4ccc(Cl)cc4F)n3n2)n[nH]1 [gandotinib]
Method in brief: as §1

[17] = compound: Cc1cc(Nc2cc(N3CCN(C)CC3)nc(Sc3ccc(NC(=O)C4CC4)cc3)n2)n[nH]1 [tozasertib]
Method in brief: as §1

[18] = compound: Cc1ccc(-n2nc(C(C)(C)C)cc2NC(=O)Nc2ccc(OCCN3CCOCC3)c3ccccc23)cc1 [doramapimod]
Method in brief: as §1

[19] = compound: Cc1ccc(NC(=O)c2ccc(CN3CC[C@H](N(C)C)C3)c(C(F)(F)F)c2)cc1Nc1nccc(-c2cncnc2)n1 [bafetinib]
Method in brief: as §1

[20] = compound: Cc1cccc(CC(=O)N2CCc3c2ccc(-c2cn(C)c4ncnc(N)c24)c3F)n1
Method in brief: as §1

Chain of UniProt Q9H9A6 (Q9H9A6 whole entry, looked up): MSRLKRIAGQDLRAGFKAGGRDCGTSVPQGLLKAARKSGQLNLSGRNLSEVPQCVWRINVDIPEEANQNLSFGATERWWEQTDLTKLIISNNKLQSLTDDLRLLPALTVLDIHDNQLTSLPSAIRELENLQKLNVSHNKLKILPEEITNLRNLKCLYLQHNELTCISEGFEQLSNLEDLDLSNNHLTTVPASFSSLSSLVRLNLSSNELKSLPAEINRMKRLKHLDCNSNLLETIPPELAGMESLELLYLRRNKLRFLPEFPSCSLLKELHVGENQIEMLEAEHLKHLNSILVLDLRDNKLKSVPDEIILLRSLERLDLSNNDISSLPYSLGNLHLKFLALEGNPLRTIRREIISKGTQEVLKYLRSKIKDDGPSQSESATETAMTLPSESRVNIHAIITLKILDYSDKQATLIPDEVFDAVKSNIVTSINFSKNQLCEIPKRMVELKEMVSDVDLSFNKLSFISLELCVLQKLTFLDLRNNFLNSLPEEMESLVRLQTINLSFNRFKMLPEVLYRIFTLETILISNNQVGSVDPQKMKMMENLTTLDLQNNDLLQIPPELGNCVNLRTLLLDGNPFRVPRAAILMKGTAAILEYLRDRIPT
Chain of UniProt Q14149 (Q14149 whole entry, looked up): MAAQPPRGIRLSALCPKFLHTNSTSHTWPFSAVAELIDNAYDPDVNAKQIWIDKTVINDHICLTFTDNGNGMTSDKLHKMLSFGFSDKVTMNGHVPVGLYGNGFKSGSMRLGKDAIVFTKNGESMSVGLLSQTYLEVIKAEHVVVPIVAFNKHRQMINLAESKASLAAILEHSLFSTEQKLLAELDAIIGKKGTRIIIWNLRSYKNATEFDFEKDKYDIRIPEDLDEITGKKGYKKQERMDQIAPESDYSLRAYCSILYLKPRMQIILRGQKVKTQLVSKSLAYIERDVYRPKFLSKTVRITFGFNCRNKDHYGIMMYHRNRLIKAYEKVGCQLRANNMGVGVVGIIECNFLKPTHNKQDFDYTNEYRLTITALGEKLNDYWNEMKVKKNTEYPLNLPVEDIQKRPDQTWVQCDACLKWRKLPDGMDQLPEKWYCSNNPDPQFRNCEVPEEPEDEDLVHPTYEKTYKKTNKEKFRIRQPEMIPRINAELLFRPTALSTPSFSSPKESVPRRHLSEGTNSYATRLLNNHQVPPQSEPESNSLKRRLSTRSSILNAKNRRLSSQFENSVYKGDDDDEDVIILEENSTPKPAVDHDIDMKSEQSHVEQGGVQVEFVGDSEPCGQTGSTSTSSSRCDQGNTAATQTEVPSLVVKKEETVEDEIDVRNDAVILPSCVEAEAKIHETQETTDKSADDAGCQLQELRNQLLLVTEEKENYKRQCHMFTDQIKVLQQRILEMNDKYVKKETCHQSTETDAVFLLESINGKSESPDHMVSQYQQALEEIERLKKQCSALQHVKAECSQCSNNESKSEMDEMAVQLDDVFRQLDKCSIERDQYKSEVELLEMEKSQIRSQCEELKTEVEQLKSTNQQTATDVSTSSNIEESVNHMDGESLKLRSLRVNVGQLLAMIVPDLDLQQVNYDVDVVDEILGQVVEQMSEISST
Chain of UniProt Q8IWC1 (Q8IWC1 whole entry, looked up): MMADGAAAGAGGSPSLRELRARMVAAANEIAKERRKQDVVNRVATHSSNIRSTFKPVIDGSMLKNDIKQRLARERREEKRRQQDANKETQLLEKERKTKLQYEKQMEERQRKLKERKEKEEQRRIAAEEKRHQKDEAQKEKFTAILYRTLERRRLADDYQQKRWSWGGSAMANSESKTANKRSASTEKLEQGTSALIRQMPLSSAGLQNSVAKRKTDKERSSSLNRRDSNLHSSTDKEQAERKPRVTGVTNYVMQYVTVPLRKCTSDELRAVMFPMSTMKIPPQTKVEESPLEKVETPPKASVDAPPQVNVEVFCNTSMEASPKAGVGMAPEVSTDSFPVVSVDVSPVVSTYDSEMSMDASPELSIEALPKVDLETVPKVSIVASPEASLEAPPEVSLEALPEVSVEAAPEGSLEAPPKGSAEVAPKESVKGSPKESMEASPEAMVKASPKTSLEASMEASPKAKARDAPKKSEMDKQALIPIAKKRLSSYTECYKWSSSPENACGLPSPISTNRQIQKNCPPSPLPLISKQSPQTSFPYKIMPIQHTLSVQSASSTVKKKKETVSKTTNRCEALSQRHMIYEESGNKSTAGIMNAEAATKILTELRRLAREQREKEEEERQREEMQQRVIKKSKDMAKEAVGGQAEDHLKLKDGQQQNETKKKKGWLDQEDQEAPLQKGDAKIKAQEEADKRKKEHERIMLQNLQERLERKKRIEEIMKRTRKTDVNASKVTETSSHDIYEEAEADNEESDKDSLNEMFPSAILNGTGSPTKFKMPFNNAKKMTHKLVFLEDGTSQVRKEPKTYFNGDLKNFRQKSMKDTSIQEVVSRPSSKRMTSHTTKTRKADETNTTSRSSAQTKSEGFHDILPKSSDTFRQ
Chain of UniProt O14880 (O14880 whole entry, looked up): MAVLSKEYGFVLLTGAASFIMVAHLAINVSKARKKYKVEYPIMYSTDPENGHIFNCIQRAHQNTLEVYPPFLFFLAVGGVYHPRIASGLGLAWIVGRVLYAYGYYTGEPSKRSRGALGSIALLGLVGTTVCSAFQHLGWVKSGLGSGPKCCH
Chain of UniProt P46734 (P46734 whole entry, looked up): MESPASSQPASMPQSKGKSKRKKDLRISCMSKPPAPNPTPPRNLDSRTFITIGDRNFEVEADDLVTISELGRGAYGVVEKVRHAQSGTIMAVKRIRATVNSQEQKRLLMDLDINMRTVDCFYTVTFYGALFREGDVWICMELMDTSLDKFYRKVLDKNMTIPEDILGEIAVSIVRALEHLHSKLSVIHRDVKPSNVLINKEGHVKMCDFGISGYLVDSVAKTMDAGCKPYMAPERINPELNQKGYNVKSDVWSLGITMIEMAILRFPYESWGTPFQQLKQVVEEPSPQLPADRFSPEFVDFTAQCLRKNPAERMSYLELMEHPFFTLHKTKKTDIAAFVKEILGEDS
Chain of UniProt P49137 (P49137 whole entry, looked up): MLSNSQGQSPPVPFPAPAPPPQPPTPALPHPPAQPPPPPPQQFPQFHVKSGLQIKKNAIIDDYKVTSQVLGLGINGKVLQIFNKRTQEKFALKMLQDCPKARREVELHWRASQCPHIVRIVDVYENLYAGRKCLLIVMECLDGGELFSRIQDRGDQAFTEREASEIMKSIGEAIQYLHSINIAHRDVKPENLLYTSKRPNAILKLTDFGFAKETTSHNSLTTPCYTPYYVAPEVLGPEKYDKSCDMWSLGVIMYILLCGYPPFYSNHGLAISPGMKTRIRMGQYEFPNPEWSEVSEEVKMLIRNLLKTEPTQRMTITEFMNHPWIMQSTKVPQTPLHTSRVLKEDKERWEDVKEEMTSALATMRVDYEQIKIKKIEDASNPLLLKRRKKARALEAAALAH
Chain of UniProt Q13015 (Q13015 whole entry, looked up): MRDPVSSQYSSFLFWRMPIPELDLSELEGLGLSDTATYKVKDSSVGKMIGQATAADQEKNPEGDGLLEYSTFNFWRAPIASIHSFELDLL

| Target | log2 fold change [1] | log2 fold change [2] | log2 fold change [3] | log2 fold change [4] | log2 fold change [5] | log2 fold change [6] | log2 fold change [7] | log2 fold change [8] | log2 fold change [9] | log2 fold change [10] | log2 fold change [11] | log2 fold change [12] | log2 fold change [13] | log2 fold change [14] | log2 fold change [15] | log2 fold change [16] | log2 fold change [17] | log2 fold change [18] | log2 fold change [19] | log2 fold change [20] |
| --- | --- | --- | --- | --- | --- | --- | --- | --- | --- | --- | --- | --- | --- | --- | --- | --- | --- | --- | --- | --- |
| MAP7D3 (UniProt Q8IWC1) | -0.063 | 0.015 | 0.037 | -0.379 (active) | -0.011 | 0.223 | 0.013 | 0.01 | -0.02 | 0.017 | 0.033 | 0.01 | -0.006 | -0.055 | -0.068 | 0.021 | 0.066 | 0.065 | -0.128 | 0.06 |
| MORC3 (UniProt Q14149) | -0.015 | -0.098 | 0.017 | 0.018 | -0.028 | 0.007 | 0.038 | -0.003 | 0.021 | -0.01 | 0.021 | -0.037 | -0.02 | 0.005 | -0.001 | -0.053 | 0.001 | 0.024 | -0.001 | 0.014 |
| MAPKAPK2 (UniProt P49137) | 0.069 | -0.078 | 0.077 | -0.059 | 0.025 | -0.026 | 0.046 | -0.023 | 0.114 | -0.013 | -0.04 | -0.05 | -0.014 | 0.046 | 0.033 | -0.03 | 0.004 | 0.092 | -0.037 | 0.018 |
| LRRC40 (UniProt Q9H9A6) | -0.009 | -0.089 | 0.019 | 0.013 | -0.012 | 0.021 | -0.038 | 0.031 | -0.008 | 0.001 | -0.004 | -0.012 | -0.007 | 0.015 | -0.025 | -0.088 | 0.014 | 0.009 | -0.028 | -0.032 |
| LRPPRC (UniProt P42704) | 0.076 | -0.091 | 0.011 | 0.037 | -0.041 | 0.005 | 0.079 | 0.029 | -0.006 | -0.005 | -0.01 | 0.048 | -0.062 | 0.058 | -0.005 | -0.189 | 0.023 | 0.022 | -0.008 | 0.045 |
| MAP2K3 isoform 3 (UniProt P46734) | 0.05 | -0.066 | 0.139 | 0.017 | -0.055 | -0.011 | 0.169 | 0 | -0.171 | -0.087 | -0.014 | -0.102 | -0.043 | -0.021 | 0.124 | 0.038 | 0.017 | -0.047 | -0.012 | -0.035 |
| MLLT11 (UniProt Q13015) | 0.056 | -0.052 | 0.108 | 0.086 | -0.019 | 0.138 | 0.099 | 0.115 | 0.067 | 0.023 | 0.051 | 0.237 | 0 | 0.025 | 0.002 | 0.329 | 0.087 | 0.447 (active) | -0.017 | 0.084 |
| MGST3 (UniProt O14880) | 0.071 | 0.043 | 0.054 | 0 | 0.029 | -0.04 | 0.052 | 0.026 | -0.005 | -0.038 | 0.01 | -0.017 | 0.004 | 0.23 | -0.02 | -0.078 | -0.035 | -0.025 | -0.048 | -0.087 |
